Source: PubChem BioAssay (NCATS)
Inconclusive results are not listed. Active and inactive are the calls of the source. The call rests on the fitted dose curve; in most records, active means well fitted curve in the direction sought with a large enough effect; inconclusive means small, poorly fitted or top-dose-only effect, or another doubt; inactive means no such curve, though single readings can be large; an effect the other way counts as inactive or inconclusive.

Legend:
CRL-7250 = normal cell line; test: Cytotoxic Profiling of Annotated Libraries Using Quantitative High-Throughput Screening (AID 1296008); settings: Five cell lines viability, CellTiter-Glo ATP luminescence, 48-72 h; max response: active compounds read low; further: nearly all actives have a fitted effect of over 60% in size; on max response: on the % scale 0 is the no-effect control and ±100 the full control effect
Method in brief: (§1)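 Cells exposed to compounds for 48 or 72 hr at 37 degrees Celsius. Viability read as ATP-coupled luminescence with CellTiter-Glo after 10 min at room temperature.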

HEK293 = test: as above; settings: Five cell lines viability, CellTiter-Glo ATP luminescence, 48-72 h; max response: active compounds read low
Method in brief: as §1

HaCat [1] = test: as above; settings: Five cell lines viability, CellTiter-Glo ATP luminescence, 48-72 h; max response: active compounds read low
Method in brief: as §1

KB-3-1 = test: as above; settings: Five cell lines viability, CellTiter-Glo ATP luminescence, 48-72 h; max response: active compounds read low
Method in brief: as §1

NIH3T3 = test: as above; settings: Five cell lines viability, CellTiter-Glo ATP luminescence, 48-72 h; max response: active compounds read low
Method in brief: as §1

HACAT [2] = test: qHTS assay to identify novel small-molecules to repurpose for Merkel cell carcinoma treatment (AID 1296009); settings: MCC and control cell lines, CellTiter-Glo viability, 72 h; at 44.8 µM (top of the series) unless noted; further: nearly all actives have a fitted effect of over 60% in size
Method in brief: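 Cells were treated for 72 hr at 37 degree celsius with compounds in 8- or 11-point dose response. Viability was read by CellTiter-Glo luminescence, normalized to no-cell (cytotoxicity) and DMSO controls.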

C33A = test: Primary qHTS to identify gynecologic anti-cancer compounds using libraries of approved drugs and bioactive compounds (AID 1345084); settings: Gynecologic cancer cell panel viability, ATPlite luminescence, 48 h; series mostly up to 57.5 µM; further: on the % scale 0 is the no-effect control and ±100 the full control effect; nearly all actives have a fitted effect of over 55% in size
Method in brief: (§2)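 ATP-based viability (ATPlite), 1,000 cells/well, 16 h pre-incubation, 48 h compound at 37 C, 5% CO2, 15 min RT before read.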

CAOV3 = test: as above; settings: Gynecologic cancer cell panel viability, ATPlite luminescence, 48 h; series mostly up to 57.5 µM
Method in brief: as §2

CASKI = test: as above; settings: Gynecologic cancer cell panel viability, ATPlite luminescence, 48 h; series mostly up to 57.5 µM
Method in brief: as §2

Es-2 = test: as above; settings: Gynecologic cancer cell panel viability, ATPlite luminescence, 48 h; series mostly up to 57.5 µM
Method in brief: as §2

HeLa = test: as above; settings: Gynecologic cancer cell panel viability, ATPlite luminescence, 48 h; series mostly up to 57.5 µM
Method in brief: as §2

Hek293T = test: as above; settings: Gynecologic cancer cell panel viability, ATPlite luminescence, 48 h, control line for the selectivity index; series mostly up to 57.5 µM
Method in brief: as §2

JEG-3 = test: as above; settings: Gynecologic cancer cell panel viability, ATPlite luminescence, 48 h; series mostly up to 57.5 µM
Method in brief: as §2

OV90 = test: as above; settings: Gynecologic cancer cell panel viability, ATPlite luminescence, 48 h; series mostly up to 57.5 µM
Method in brief: as §2

PA-1 = test: as above; settings: Gynecologic cancer cell panel viability, ATPlite luminescence, 48 h; series mostly up to 57.5 µM
Method in brief: as §2

NC(=O)C(O[C@@H]1O[C@H](CO[C@@H]2O[C@H](CO)[C@@H](O)[C@H](O)[C@H]2O)[C@@H](O)[C@H](O)[C@H]1O)c1ccccc1 (stereo not given in full)
inactive: outcome (CRL-7250) | max response (HEK293) -77.8% | outcome (HaCat [1]) | max response (KB-3-1) 4.92% | max response (NIH3T3) 4.15% | outcome (HACAT [2]) inactive [at 17.4 µM] | Potency (C33A) | Potency (CAOV3) | outcome (CASKI) | Potency (Es-2) | Potency (HeLa) | Potency (Hek293T) | Potency (JEG-3) | Potency (OV90) | Potency (PA-1)

COc1ccnc(CCc2nc3ncccc3[nH]2)c1
inactive: max response (CRL-7250) -4.02% | max response (HEK293) -80.6% | outcome (HaCat [1]) | outcome (KB-3-1) | max response (NIH3T3) 3.19% | outcome (HACAT [2]) | Potency (C33A) | Potency (CAOV3) | outcome (CASKI) | Potency (Es-2) | Potency (HeLa) | Potency (Hek293T) | Potency (JEG-3) | Potency (OV90) | Potency (PA-1)

COc1ccccc1Oc1c(NS(=O)(=O)c2ccc(C)cn2)nc(-c2ccncc2)nc1OC
inactive: max response (CRL-7250) 3.94% | max response (HEK293) -4.09% | outcome (HaCat [1]) | outcome (KB-3-1) | max response (NIH3T3) 0.566% | outcome (HACAT [2]) | Potency (C33A) | Potency (CAOV3) | outcome (CASKI) | Potency (Es-2) | Potency (HeLa) | Potency (Hek293T) | Potency (JEG-3) | Potency (OV90) | Potency (PA-1)

COc1c(C)c(OCC=C(C)C)cc2c1COC2=O
inactive: max response (CRL-7250) -4.58% | max response (HEK293) 3.79% | outcome (HaCat [1]) | max response (KB-3-1) 4.15% | max response (NIH3T3) 2.66% | outcome (HACAT [2]) | Potency (C33A) | Potency (CAOV3) | outcome (CASKI) | Potency (Es-2) | Potency (HeLa) | Potency (Hek293T) | Potency (JEG-3) | Potency (OV90) | Potency (PA-1)

CC(=O)OC1CC2C(C)(C)C(=O)C=CC2(C)C2CC(=O)C3=C(CCC3C3=CC(O)OC3=O)C12C (stereo not given)
inactive: max response (CRL-7250) 3.26% | max response (HEK293) 2.36% | outcome (HaCat [1]) inactive; activator | outcome (KB-3-1) | max response (NIH3T3) 0.622% | outcome (HACAT [2]) inactive; activator [at 17.4 µM] | Potency (C33A) | Potency (CAOV3) | outcome (CASKI) | Potency (Es-2) | Potency (HeLa) | Potency (Hek293T) | Potency (JEG-3) | Potency (OV90) | Potency (PA-1)

CC1(C(=O)O)CCCC2(C)C3CC4C5CC3(CCC12)CC45C (stereo not given)
inactive: max response (CRL-7250) -3.47% | max response (HEK293) 2.22% | outcome (HaCat [1]) | max response (KB-3-1) 4.9% | max response (NIH3T3) -21.3% | outcome (HACAT [2]) | Potency (C33A) | Potency (CAOV3) | outcome (CASKI) | Potency (Es-2) | Potency (HeLa) | Potency (Hek293T) | Potency (JEG-3) | Potency (OV90) | Potency (PA-1)

CC1CC2(O)OC(=O)C3=C2C(CCC3)[C@@]12C[C@@H](c1ccoc1)OC2=O (stereo not given in full)
inactive: max response (CRL-7250) 0.272% | max response (HEK293) -0.207% | outcome (HaCat [1]) | outcome (KB-3-1) | max response (NIH3T3) 0.0082% | outcome (HACAT [2]) | Potency (C33A) | Potency (CAOV3) | outcome (CASKI) | Potency (Es-2) | Potency (HeLa) | Potency (Hek293T) | Potency (JEG-3) | Potency (OV90) | Potency (PA-1)

C[C@@H]1CCC2C(C)(C)[C@H](O)[C@H](O)C[C@]2(C)[C@@]12Cc1c(O)cc3c(c1O2)CN(CCCC(=O)O)C3=O (stereo not given in full)
inactive: max response (CRL-7250) -7.06% | max response (HEK293) -1.57% | outcome (HaCat [1]) | max response (KB-3-1) 3.58% | max response (NIH3T3) 4.1% | outcome (HACAT [2]) inactive [at 17.4 µM] | Potency (C33A) | Potency (CAOV3) | outcome (CASKI) | Potency (Es-2) | Potency (HeLa) | Potency (Hek293T) | Potency (JEG-3) | Potency (OV90) | Potency (PA-1)

CC(=O)c1[nH]cc(CCC(=O)O)c1CC(=O)O
inactive: outcome (CRL-7250) | max response (HEK293) -1.24% | outcome (HaCat [1]) | outcome (KB-3-1) | max response (NIH3T3) -3.85% | outcome (HACAT [2]) | Potency (C33A) | Potency (CAOV3) | outcome (CASKI) | Potency (Es-2) | Potency (HeLa) | Potency (Hek293T) | Potency (JEG-3) | Potency (OV90) | Potency (PA-1)

CC1CCC2C(C)(C)[C@H](O)CC[C@]2(C)C12Cc1c(O)cc3c(c1O2)CN(C(CCC(=O)O)C(=O)O)C3=O (stereo not given in full)
inactive: max response (CRL-7250) -1.74% | max response (HEK293) 0.0488% | outcome (HaCat [1]) | outcome (KB-3-1) | max response (NIH3T3) 3.99% | outcome (HACAT [2]) inactive [at 17.4 µM] | Potency (C33A) | Potency (CAOV3) | outcome (CASKI) | Potency (Es-2) | Potency (HeLa) | Potency (Hek293T) | Potency (JEG-3) | Potency (OV90) | Potency (PA-1)

CC1=C(C)C(=O)OC(C(C)C2C(O)CC3C4C5OC5C5(O)CC(OC6OC(CO)C(OC7OC(C)C(O)C(O)C7O)C(O)C6O)CC(O)C5(C)C4CCC32C)C1 (stereo not given)
inactive: max response (CRL-7250) -10% | max response (HEK293) -3.17% | outcome (HaCat [1]) | max response (KB-3-1) 2.34% | max response (NIH3T3) 0.724% | outcome (HACAT [2]) inactive [at 17.4 µM] | Potency (C33A) | Potency (CAOV3) | outcome (CASKI) | Potency (Es-2) | Potency (HeLa) | Potency (Hek293T) | Potency (JEG-3) | Potency (OV90) | Potency (PA-1)

COC(=O)C1=CO[C@@H](O[C@@H]2O[C@H](CO)[C@@H](O)[C@H](O)[C@H]2O)C2C1CC(O)C2C (stereo not given in full)
inactive: max response (CRL-7250) -13.7% | max response (HEK293) 0.336% | outcome (HaCat [1]) | outcome (KB-3-1) | max response (NIH3T3) -5.32% | outcome (HACAT [2]) | Potency (C33A) | Potency (CAOV3) | outcome (CASKI) | Potency (Es-2) | Potency (HeLa) | Potency (Hek293T) | Potency (JEG-3) | Potency (OV90) | Potency (PA-1)
